Experiment [1] deals with Nucleoli Translocation, AR (gene 367) (UniProt P10275). Nature of the experiment: UPITT_HCI_U2OS_AR_TIF2_Nucleoli_Antagonist: University of Pittsburgh U2OS Androgen Receptor-Transcriptional Intermediary Factor 2 (AR-TIF2) Antagonism High Content Imaging Assay for Nucleoli Translocation (AID 2283997; active = hit-call score of the fitted dose curve at least 0.9, where 1 is the maximum). Summed up:
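U2OS cells expressing RFP-tagged human AR and GFP-tagged TIF2 were imaged by high-content fluorescence microscopy for red AR signal in the nucleolar region. Compounds were screened at 20 uM final (0.2% DMSO), with activity fitted relative to DHT as baseline.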

Experiment [2] can be described thus: CEETOX_H295R_CORTISOL_noMTC: CeeTox H295R High-throughput Steroidogenesis Assay for Cortisol, maximum tolerated concentration (MTC) filtered results only (AID 2283916). To be noted: actives raise or lower the signal. In short, it runs like this: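 H295R adrenal cells were pre-stimulated 48 h with 10 uM forskolin, then exposed 48 h to test chemical in 0.1% DMSO. Medium cortisol was measured by MTBE extraction and HPLC-MS/MS; bidirectional fit versus DMSO, concentrations not MTC-filtered.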

Experiment [3] can be described thus: CEETOX_H295R_CORTIC_noMTC: CeeTox H295R High-throughput Steroidogenesis Assay for Corticosterone (CORTIC), maximum tolerated concentration (MTC) filtered results only (AID 2283917). The following applies: actives raise or lower the signal. Summed up:
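H295R, 10 uM forskolin prestim 48 h → test chem (0.1% DMSO final) 48 h → media MTBE extraction → HPLC-MS/MS corticosterone. Bidirectional fit vs DMSO baseline; no MTT-based MTC filtering.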

Experiment [4] in a line: CEETOX_H295R_DOC_noMTC: CeeTox H295R High-throughput Steroidogenesis Assay for DOC, maximum tolerated concentration (MTC) filtered results only (AID 2283918). To be noted: actives raise or lower the signal. In short, it runs like this: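 H295R cells prestimulated 48 h with 10 uM forskolin, then exposed 48 h to test chemical (0.1% DMSO final). Medium 11-deoxycorticosterone extracted with MTBE, quantified by HPLC-MS/MS; bidirectional fit versus DMSO, concentrations not MTC-filtered.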

Experiment [5] can be described thus: CEETOX_H295R_ESTRADIOL_noMTC: CeeTox H295R High-throughput Steroidogenesis Assay for Estradiol, maximum tolerated concentration (MTC) filtered results only (AID 2283919). To be noted: actives raise or lower the signal. Summed up: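 H295R human adrenal cells pre-stimulated 48 h with 10 uM forskolin, then exposed 48 h to chemical (0.1% DMSO final). Estradiol in medium measured by HPLC-MS/MS after MTBE extraction and dansyl derivatization; bidirectional fit versus DMSO, concentrations not MTT-filtered.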

A short description of experiment [6]: CEETOX_H295R_PROG_noMTC: CeeTox H295R High-throughput Steroidogenesis Assay for Progesterone (PROG), maximum tolerated concentration (MTC) filtered results only (AID 2283920). The following applies: actives raise or lower the signal. In short, it runs like this:
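H295R human adrenal cells were prestimulated 48 h with 10 uM forskolin, then exposed 48 h to test chemical (0.1% DMSO final). Progesterone in medium was quantified by HPLC-MS/MS; bidirectional fitting versus DMSO, concentrations not MTC-filtered.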

A short description of experiment [7]: CEETOX_H295R_ESTRONE_noMTC: CeeTox H295R High-throughput Steroidogenesis Assay for Estrone, maximum tolerated concentration (MTC) filtered results only (AID 2283921). The following applies: actives raise or lower the signal. Summed up:
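H295R cells prestimulated 48 h with 10 uM forskolin, then exposed 48 h to chemical in 0.1% DMSO; medium estrone measured by HPLC-MS/MS after MTBE extraction and dansyl derivatization, fitted bidirectionally versus DMSO without MTT-based MTC filtering.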

The nature of experiment [8]: CEETOX_H295R_TESTO_noMTC: CeeTox H295R High-throughput Steroidogenesis Assay for Testosterone (TESTO), maximum tolerated concentration (MTC) filtered results only (AID 2283924). To be noted: actives raise or lower the signal. Summed up:
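H295R cells prestimulated 48 h with 10 uM forskolin, then exposed 48 h to chemicals in 0.1% DMSO final. Testosterone in medium quantified by MTBE extraction and HPLC-MS/MS; bidirectional fit versus DMSO, concentrations […] filtered by MTT-based maximum tolerated concentration.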

The subject of another experiment is DIO1 (gene 1733). Nature of the experiment: CCTE_GLTED_hDIO1: CCTE's human Deiodinase 1 (DIO1) Inhibition Assay, Great Lakes Toxicology and Ecology Division (GLTED) Lab (AID 2283987; active = hit-call score of the fitted dose curve at least 0.9, where 1 is the maximum;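 also: isolated human DIO1 enzyme in a cell-free setup rather than cells; enzyme activity read as free iodide liberated from substrate via Sandell-Kolthoff colorimetry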). Summed up: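 Cell-free human DIO1 enzyme was incubated with test chemical for 3 h, and iodide released from substrate was measured by Sandell-Kolthoff absorbance. Loss of signal versus DMSO baseline indicated inhibition; plates were run in triplicate.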

Records with an inconclusive call do not appear. The source made the active and inactive calls. The calls were made as follows, unless noted: active = hit-call score of the fitted dose curve at least 0.9, where 1 is the maximum; inactive = score below 0.9.

Here are results for 10 molecules from PubChem BioAssay (EPA / NIEHS).

In general, AC50 refers to the midpoint of the concentration-response curve, whichever way the signal moves.

Sequence of Nucleoli Translocation, AR (gene 367) (P10275 whole entry, looked up): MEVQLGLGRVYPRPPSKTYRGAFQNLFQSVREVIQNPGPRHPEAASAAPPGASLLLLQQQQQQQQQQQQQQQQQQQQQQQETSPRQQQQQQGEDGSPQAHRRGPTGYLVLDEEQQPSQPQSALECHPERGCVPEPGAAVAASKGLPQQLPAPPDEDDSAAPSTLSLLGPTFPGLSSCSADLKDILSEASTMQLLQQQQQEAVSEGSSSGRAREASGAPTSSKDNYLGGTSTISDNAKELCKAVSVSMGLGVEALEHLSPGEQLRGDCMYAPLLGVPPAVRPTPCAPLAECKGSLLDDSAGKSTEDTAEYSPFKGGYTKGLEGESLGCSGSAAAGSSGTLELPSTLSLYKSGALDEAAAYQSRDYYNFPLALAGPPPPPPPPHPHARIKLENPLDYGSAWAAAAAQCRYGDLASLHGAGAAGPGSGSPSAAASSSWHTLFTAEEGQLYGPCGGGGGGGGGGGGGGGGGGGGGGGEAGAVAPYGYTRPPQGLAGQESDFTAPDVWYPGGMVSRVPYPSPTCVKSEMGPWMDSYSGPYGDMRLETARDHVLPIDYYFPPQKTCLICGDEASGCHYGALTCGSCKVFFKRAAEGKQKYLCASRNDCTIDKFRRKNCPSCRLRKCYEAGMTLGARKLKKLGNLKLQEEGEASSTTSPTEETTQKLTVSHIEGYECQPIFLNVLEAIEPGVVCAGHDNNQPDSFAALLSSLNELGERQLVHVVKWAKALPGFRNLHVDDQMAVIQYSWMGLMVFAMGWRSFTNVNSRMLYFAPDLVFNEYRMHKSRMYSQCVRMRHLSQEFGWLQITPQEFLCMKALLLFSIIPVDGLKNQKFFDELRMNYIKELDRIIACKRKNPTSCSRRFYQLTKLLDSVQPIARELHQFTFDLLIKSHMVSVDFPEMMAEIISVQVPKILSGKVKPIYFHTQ

With `CC(CCO)CC(C)(C)C` (configuration not stated), the outcome in [1] was inactive.

`CCCCCCCCCCOC(=O)c1ccccc1C(=O)OCCCCCCCC`: the molecule was called inactive in experiment [2], in experiment [3], in experiment [5], in experiment [7] and in experiment [1]. Besides, the AC50 in [4] is 33.3 µM (active); in experiment [6] it was 39.1 µM (active); in experiment [8], 43 µM (active).

As for `COC(=O)c1cccc(C(=O)OC)c1`, the call in experiment [5], in experiment [6], in experiment [7], in experiment [8] and in experiment [1] was inactive.

Turning to `COc1cc(OC)c2ccc(=O)oc2c1`, the molecule was called inactive in [5], in [6], in experiment [7], in experiment [8] and in experiment [1].

Take `CC(C)(C)c1ccc(S)cc1`: in the experiment on DIO1 (gene 1733), the AC50 is 16.3 µM (active).

As to `CCOc1ccc(NC(C)=O)cc1`, the result in experiment [1] was inactive.

On to `c1ccc2c(c1)-c1ccc3ccc4cccc5cc-2c1c3c45`, for which the AC50 in [1] was 15.4 µM (active).

Take `O=C(O)C1=NN(c2ccc(S(=O)(=O)O)cc2)C(=O)C1`: the AC50 in the experiment on DIO1 (gene 1733) is 57.6 µM (active).

Take `CC(=O)N(C)C`: the outcome in experiment [1] was inactive.

Turning to `COC(=O)C(C)Oc1ccc(Oc2ncc(C(F)(F)F)cc2Cl)cc1` (configuration not stated), the AC50 in [5] was 23.5 µM (active); in [6], 35.1 µM (active); in [7], 27.9 µM (active).
